The results in this text go back to PubChem BioAssay (NCATS).

Records with an inconclusive call do not appear. Activity calls are given as the source filed them. Unless noted, the call rests on the fitted dose curve.

Glucagon-like peptide 1 receptor (Homo sapiens), sequence (P43220 whole entry, looked up): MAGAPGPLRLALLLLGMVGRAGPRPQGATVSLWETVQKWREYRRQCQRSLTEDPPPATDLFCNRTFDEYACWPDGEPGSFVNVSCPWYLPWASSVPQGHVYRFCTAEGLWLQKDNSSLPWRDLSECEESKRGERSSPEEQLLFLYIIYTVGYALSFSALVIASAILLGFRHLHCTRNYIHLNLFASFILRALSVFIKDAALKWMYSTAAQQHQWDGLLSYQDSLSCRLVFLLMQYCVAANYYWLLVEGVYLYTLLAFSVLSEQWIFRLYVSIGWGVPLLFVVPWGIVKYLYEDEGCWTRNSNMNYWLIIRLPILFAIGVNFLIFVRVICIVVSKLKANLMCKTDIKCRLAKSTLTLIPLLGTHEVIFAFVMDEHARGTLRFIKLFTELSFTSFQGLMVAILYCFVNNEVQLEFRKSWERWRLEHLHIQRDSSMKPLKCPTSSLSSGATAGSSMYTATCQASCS

System in one test: not listed separately
As to the kind of experiment: S16 Schwann cell PMP22 intronic element beta-lactamase assay (AID 624044). Further: nearly all actives have a fitted effect of over 15% in size. Further: potency means the concentration at half of the fitted maximal effect.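 On ratio activity, negative = inhibition: 0% = DMSO and -100% = potassium clavulanate positive control.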 As to conditions: S16 rat Schwann cells, PMP22 element beta-lactamase FRET, 24 h; series mostly up to 38.3 µM; ratio activity, negative = inhibition: at the top concentration. Summed up: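 Beta-lactamase reporter under a PMP22 intronic regulatory element in stable S16 rat Schwann cells; 24 h compound exposure. 460 nm blue signal normalized between DMSO (0%) and potassium clavulanate, with 535 nm FRET tracking viability; curves classed by r2 and response.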
Consider `COc1cc(N)c(Cl)cc1C(=O)NC1CCN(Cc2ccccc2)CC1`, for which the “ratio activity, negative = inhibition” value was -17.2% [at 17.1 µM] (inactive).

In the case of `CC[C@H](c1ccc(O)cc1)[C@@H](CC)c1ccc(O)cc1`, the “ratio activity, negative = inhibition” value is -0.767% [at 17.1 µM] (inactive).

Take `CCN(CC)CCOc1ccccc1C(=O)CCc1ccccc1`: the “ratio activity, negative = inhibition” value was -4.37% (inactive).

Regarding `CN(Cc1ccc(C(C)(C)C)cc1)Cc1cccc2ccccc12`, the “ratio activity, negative = inhibition” value was -7.43% (inactive).

As to `CCOC(=O)Nc1ccc2c(c1)N(C(=O)CCN1CCOCC1)c1ccccc1S2`, the “ratio activity, negative = inhibition” value was -4.72% [at 17.1 µM] (inactive).

As for `NS(=O)(=O)Cc1noc2ccccc12`, the “ratio activity, negative = inhibition” value was 5.78% (inactive).

On to `O=[N+]([O-])c1cccc(S(=O)(=O)NCCNS(=O)(=O)c2cccc([N+](=O)[O-])c2)c1`, for which the “ratio activity, negative = inhibition” value is 5.64% (inactive).

On to `O=C(CN1CCN(Cc2ccc3c(c2)OCO3)CC1)N1c2ccccc2Sc2ccccc21`, for which the “ratio activity, negative = inhibition” value was 0.888% (inactive).

Regarding `CCOC(=O)[C@H](CCc1ccccc1)N[C@@H](C)C(=O)N1[C@H](C(=O)O)C[C@H]2CCCC[C@@H]21`, the “ratio activity, negative = inhibition” value was -0.708% (inactive).

Turning to `Cc1ccc2c(Br)cc(Br)c(O)c2n1`, the Potency is 17.8 µM (active).

Take `O=C(O)C1(C(=O)O)CCC1.[NH2-].[NH2-].[Pt+2]`: the “ratio activity, negative = inhibition” value was -9.51% (inactive).

With `CCCCCCCCCCCCCC[N+](C)(C)Cc1ccccc1`, the “ratio activity, negative = inhibition” value is -13.2% (inactive).

As for `CCCCCCCCCCCCSCCOCCO`, the “ratio activity, negative = inhibition” value is -0.88% (inactive).

For `CCCCNc1ccc(C(=O)OCCOCCOCCOCCOCCOCCOCCOCCOCCOC)cc1`, the “ratio activity, negative = inhibition” value was 3.72% [at 17.1 µM] (inactive).

On to `O=c1[nH]c(=O)n([C@H]2C[C@H](O)[C@@H](CO)O2)cc1F`, for which the Potency is 0.0056 µM (active).

Turning to `Cc1ccc(-c2ncc(Cl)cc2-c2ccc(S(C)(=O)=O)cc2)cn1`, the “ratio activity, negative = inhibition” value was -1.77% (inactive).

As for `CO[C@]12C[C@@H](COC(=O)c3cncc(Br)c3)CN(C)[C@@H]1Cc1cn(C)c3cccc2c13`, the “ratio activity, negative = inhibition” value was -10.5% (inactive).

Consider `c1ccc(CC2=NCCN2)cc1`, for which the “ratio activity, negative = inhibition” value is 3.57% [at 17.1 µM] (inactive).

As for `NC(N)=NCc1cccc(I)c1`, the “ratio activity, negative = inhibition” value is -2.47% (inactive).

`NCc1ccccc1Sc1ccccc1CO`: the “ratio activity, negative = inhibition” value is -0.887% (inactive).

As for `CN(CCCN1c2ccccc2CCc2ccccc21)CC(=O)c1ccc(Cl)cc1`, the “ratio activity, negative = inhibition” value was 3.34% (inactive).

As for `NC(=S)N/N=C/c1cccnc1`, the “ratio activity, negative = inhibition” value was 2.41% (inactive).

Consider `CNCCCCOc1ccccc1Cc1ccccc1`, for which the “ratio activity, negative = inhibition” value is -28.7% (inactive).

As for `O=C(Nc1ncc([N+](=O)[O-])s1)c1cccs1`, the “ratio activity, negative = inhibition” value is 5.96% (inactive).

As to `O=C(CCN1CCN2CCCC2C1)N1c2ccccc2Sc2ccc(Cl)cc21` (configuration not stated), the “ratio activity, negative = inhibition” value was 0.456% (inactive).

With `Cc1c(-c2ccccc2)oc2c(C(=O)OCCN3CCCCC3)cccc2c1=O`, the “ratio activity, negative = inhibition” value was -3.31% [at 17.1 µM] (inactive).

The target in the next test is Glutaminase kidney isoform, mitochondrial (Homo sapiens) (UniProt O94925). The test is described as follows: qHTS for Inhibitors of Glutaminase (GLS): LOPAC Validation (AID 624146; active means well fitted curve in the direction sought with a large enough effect; an effect the other way counts as inactive or inconclusive;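 further: glutamate product detected by oxidase and peroxidase coupled Amplex red fluorescence gain; on the % scale 0 is the no-effect control and ±100 the full control effect; nearly all actives have a fitted effect of over 60% in size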). As to conditions: glutaminase enzyme activity inhibition; series mostly up to 46.1 µM; activity change, negative = inhibition: at the top concentration. In a few lines: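 Two-point fluorescence kinetic (t0, 30 min RT) for hKGA; glutamate detected via glutamate oxidase–HRP–Amplex Red. Substrate: 1 mM L-glutamine solution; buffer 45 mM KH2PO4, pH 8.2.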
Glutaminase kidney isoform, mitochondrial (Homo sapiens), sequence (O94925 whole entry, looked up, canonical isoform): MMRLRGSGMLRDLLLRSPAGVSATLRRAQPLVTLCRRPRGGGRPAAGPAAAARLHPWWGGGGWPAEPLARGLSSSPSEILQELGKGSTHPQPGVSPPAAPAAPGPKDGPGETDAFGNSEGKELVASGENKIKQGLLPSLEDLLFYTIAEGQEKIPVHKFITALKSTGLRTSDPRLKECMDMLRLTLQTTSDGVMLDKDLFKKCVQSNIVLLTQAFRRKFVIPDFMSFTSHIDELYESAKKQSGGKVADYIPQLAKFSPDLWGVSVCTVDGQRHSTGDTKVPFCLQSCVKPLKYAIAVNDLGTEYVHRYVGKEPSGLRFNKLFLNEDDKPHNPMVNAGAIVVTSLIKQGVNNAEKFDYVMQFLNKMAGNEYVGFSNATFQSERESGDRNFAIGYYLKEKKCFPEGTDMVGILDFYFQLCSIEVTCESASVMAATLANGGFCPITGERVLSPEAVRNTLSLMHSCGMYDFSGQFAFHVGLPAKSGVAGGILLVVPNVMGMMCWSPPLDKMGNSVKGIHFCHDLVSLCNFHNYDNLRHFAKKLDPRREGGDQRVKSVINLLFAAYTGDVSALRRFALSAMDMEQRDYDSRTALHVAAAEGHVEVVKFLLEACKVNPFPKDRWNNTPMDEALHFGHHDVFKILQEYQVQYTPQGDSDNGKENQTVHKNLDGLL
A general note: In qHTS, concentration-response curves come from the screen itself.
With `CN=C(N)NCCC[C@H](N)C(=O)O`, the “activity change, negative = inhibition” value was 0.765% (inactive).

For the molecule `CCOC(=O)[C@H](CCc1ccccc1)N[C@@H](C)C(=O)N1[C@H](C(=O)O)C[C@H]2CCCC[C@@H]21`, the “activity change, negative = inhibition” value was -10.3% (inactive).

Turning to `CC(C)(C)NC[C@H](O)COc1nsnc1N1CCOCC1`, the “activity change, negative = inhibition” value is 2.09% (inactive).

For the molecule `NC(N)=NCc1cccc(I)c1`, the “activity change, negative = inhibition” value was -4.1% (inactive).

System in a further test: not listed separately
The test is described as follows: qHTS of Trypanosoma Brucei Inhibitors: LOPAC Validation (AID 624147; active means well fitted curve in the direction sought with a large enough effect; an effect the other way counts as inactive or inconclusive; further: 0% is about no effect). Conditions: purified enzyme assay, luminescence, 45 min; series mostly up to 57.5 µM; activity change, negative = inhibition: at the top concentration. The source says:
Members of the Trypanosomatidae family of parasitic protozoans cause a spectrum of diseases throughout the tropical and subtropical world. Sleeping sickness, caused by two subspecies of Trypanosoma brucei, is endemic to areas of sub-Saharan Africa, while Chagas' disease, a manifestation of Trypanosoma cruzi infection, is prevalent throughout Central and South America. In addition, many species of Leishmania are responsible for a range of cutaneous and visceral diseases, causing ulcers, destructive lesions and kalaazar, a lethal infection of the viscera. These diseases cause severe public health and economic burdens on populations that are often already caught in a tragic cycle of poverty, poor nutrition and disease. Collectively, parasites of the trypanosomatid family infect 30 million people worldwide (~500 million live in endemic areas), and account for ~130K deaths annually. Existing treatments have developed little in the past 50 years, and suffer from toxicity, poor efficacy and resistance; the goal of this project is to develop lead drugs that will be suitable for entry into pre-clinical trials.
Glycolysis in axenically cultured T. cruzi, representing the intracellular pathogenic stage, is also essential for these parasites. {Engel, 1987} This project aims to discover and optimize selective inhibitors of the glycolytic enzyme pyruvate kinase (PYK) from Trypanosoma brucei, the parasite that causes sleeping sickness. […] Trypanosomatid PYKs show significant differences from their human counterparts including only 47-50% sequence identity and different allosteric and activation properties.{Callens, 1992} To this end, a qHTS was done against the MLSMR to discover inhibitors.
NIH Molecular Libraries Probe Production Network [MLPCN]
NIH Chemical Genomics Center [NCGC]
PI Name: Malcolm Walkinshaw, University of Edinburgh
2 uL of TbPYK/substrate buffer (columns 1-3, 5-48) are dispensed into Greiner white solid bottom 1536-well assay plates; column 4 receives only TEA buffer as 0x TbPYK controls. Compounds are then transferred via Kalypsys pin tool equipped with 1536-pin array (10 nL slotted pins, V&P Scientific, San Diego, CA). Following addition of compound, 2 uL of ADP (130 uM final concentration, all columns) is added to initiate the reaction. The plates are then incubated at room temperature for 45 minutes. Kinase-Glo Plus reagent is added (3 uL) and plates incubated for 10 minutes, before being transferred to a ViewLux high-throughput CCD imager (PerkinElmer) wherein single end-point measurements of luminescence are acquired using a clear filter. All reagents are diluted in an assay buffer consisting of 50 mM TEA (pH 7.2), 100 mM KCl, 10 mM MgCl2, 0.05% BSA and 0.01% Tween-20. […]
Regarding `CN=C(N)NCCC[C@H](N)C(=O)O`, the “activity change, negative = inhibition” value was -6.18% (inactive).

`CCOC(=O)[C@H](CCc1ccccc1)N[C@@H](C)C(=O)N1[C@H](C(=O)O)C[C@H]2CCCC[C@@H]21`: the “activity change, negative = inhibition” value was -3.48% (inactive).

Consider `CC(C)(C)NC[C@H](O)COc1nsnc1N1CCOCC1`, for which the “activity change, negative = inhibition” value is -12.7% (inactive).

In the case of `NC(N)=NCc1cccc(I)c1`, the “activity change, negative = inhibition” value was -3.2% (inactive).

The target in another test is Glucagon-like peptide 1 receptor (Homo sapiens) (UniProt P43220). As to the kind of experiment: qHTS of GLP-1 Receptor Agonists: LOPAC Validation (AID 624148; active means well fitted curve in the direction sought with a large enough effect; an effect the other way counts as inactive or inconclusive;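 further: 0% is about no effect; higher luminescence signal means agonism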). As to conditions: GLP-1R agonist cell assay; series mostly up to 46.1 µM; activation: at the top concentration. Summed up:
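HEK293 cells stably co-expressing a cAMP-responsive luciferase reporter and a hypersensitive GLP-1R were plated 12 h at 37 °C and exposed to compounds for 4-6 hr at 37 °C, 5% CO2. Luminescence was read 12 min after adding detection reagent.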
As for `CN=C(N)NCCC[C@H](N)C(=O)O`, the “activation” value was 8.43% (inactive).

On to `CCOC(=O)[C@H](CCc1ccccc1)N[C@@H](C)C(=O)N1[C@H](C(=O)O)C[C@H]2CCCC[C@@H]21`, for which the “activation” value is -2.84% (inactive).

As for `CC(C)(C)NC[C@H](O)COc1nsnc1N1CCOCC1`, the “activation” value was -1.68% (inactive).

Take `NC(N)=NCc1cccc(I)c1`: the “activation” value is 0.548% (inactive).

System in the next test: not listed separately
The test is described as follows: qHTS of Nrf2 Activators: LOPAC Validation (AID 624149; active means well fitted curve in the direction sought with a large enough effect; an effect the other way counts as inactive or inconclusive; further: 0% is about no effect). As to conditions: Nrf2/ARE reporter cell assay; series mostly up to 46.1 µM; activation: at the top concentration. Summed up:
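Luciferase signal from ARE activation, read with Steady-Glo after 30 min at room temperature. Compounds were pin-transferred onto AREc32_Fluc cells (1000/well, OPTI-MEM/5% FBS, seeded overnight) and left 24 hr at 37 deg C.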
For `CN=C(N)NCCC[C@H](N)C(=O)O`, the “activation” value was -2.28% (inactive).

Regarding `CCOC(=O)[C@H](CCc1ccccc1)N[C@@H](C)C(=O)N1[C@H](C(=O)O)C[C@H]2CCCC[C@@H]21`, the “activation” value was -1.61% (inactive).

`CC(C)(C)NC[C@H](O)COc1nsnc1N1CCOCC1`: the “activation” value was -2.04% (inactive).

Take `NC(N)=NCc1cccc(I)c1`: the “activation” value is -0.893% (inactive).
